# From PubChem
# Only some compounds are listed: those with a hit (about 2.6% of all), similar ones and a draw of the others.
# ATXN2 expr inh – inhibitors of ATXN2 expression. 360,000 tested, 0.72% active. HEK-293 ATXN2-luciferase reporter, luminescence, 24 h. Potency, µM (titrated, usually from 57 µM), inactives show at the top dose activity change, negative = inhibition, usual class: inhibitors. AID 1745845; also: potency is read from the fitted curve at half-maximal effect; % is scaled to controls: 0 for no effect and ±100 for the full control effect; nearly all actives have a fitted effect of over 55% in size
#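 qHTS (up to 57 uM final) was run with 24 h compound exposure of reporter cells at 37 °C. Each well was multiplexed: SteadyGlo luminescence measured ATXN2-luciferase expression after a fluorogenic Gly-Phe-AFC viability readout (25 uM final).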
# uPA surface inh – blocks generation of uPA at the cell surface; Potency, µM (titrated, usually from 38.3 µM), inactives show at the top dose activity change, negative = inhibition, actives largely listed as inhibitors; 330,000 tested, 0.31% active; cell surface uPA generation assay, qHTS; active = well fitted inhibition curve with a large enough effect; inconclusive = small, poorly fitted or top-dose-only effect; inactive = no such curve, though single readings can be large or run the other way; tested in mouse RAW 264.7 cells; also: potency is read from the fitted curve at half-maximal effect; % is scaled to controls: 0 for no effect and ±100 for the full control effect; nearly all actives have a fitted effect of over 55% in size
# ATXN viability – cell viability loss in ATXN counter-screen; S2 cells (HEK-293 line with an ATXN2-luciferase reporter) viability, CellTiter-Fluor protease fluorescence, 24 h; Potency, µM (series often up to 56.7 µM), actives largely listed as cytotoxic; 400,000 tested, 0.49% active; also: potency is read from the fitted curve at half-maximal effect; nearly all actives have a fitted effect of over 40% in size
# TGFb inhibitor – TGF-b pathway inhibition; HepG2 CAGA-GFP TGF-b/SMAD3 reporter, GFP fluorescence, 18 h; TGF-beta stimulated, 500 pg/mL final; Potency, µM (doses to about 46.1 µM), for the others: top-dose activity, negative = inhibition, usual class: inhibitors; 410,000 tested, 1.2% active; AID 588855; also: potency is read from the fitted curve at half-maximal effect; % is scaled to controls: 0 for no effect and ±100 for the full control effect; nearly all actives have a fitted effect of over 65% in size
#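 HEPG2 CAGA-GFP cells (1000/well, DMEM with 1% FBS) were pre-incubated 2 h at 37 degrees C, given compound by pin tool, then stimulated with TGF-beta at 500 pg/mL final for 18 h before per-cell GFP fluorescence imaging.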
# HepG2 viability – HepG2 cytotoxicity, counter-screen for TGF-b inhibitors; HepG2 CAGA-GFP viability, ATP luminescence, 18 h; Potency, µM (highest dose often 46.1 µM), for the others: at the top dose activity change, negative = cytotoxicity, actives largely listed as cytotoxic; 410,000 tested, 0.76% active; also: potency is read from the fitted curve at half-maximal effect
#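 HepG2 CAGA-GFP cells (1000/well, DMEM with 1% FBS) received compound, then TGF-beta at 500 pg/mL final, and were incubated 18 hours at 37 degrees C. Viability was read by CellTiter-Glo luminescence. Media-only wells were set as complete cell-killing and DMSO as no toxicity.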
# Giardia kill – kills Giardia lamblia; Giardia lamblia trophozoite viability; activity change, % at 7.66 µM, hits read low; AID 540267; 340,000 tested, 0.15% active; in the data active = activity change below about -80%; inconclusive = between about -30% and that limit;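 also: parasites exposed to compound for two days anaerobically before the ATP read; % is scaled to controls: 0 for no effect and ±100 for the full control effect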
#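 Compounds were tested on trophozoites seeded at 100 cells/well and held 48 hrs at 37 deg C anaerobically. An ATP-based luminescent kit measured the remaining live cells.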
# * = called active by the depositor; i = inactive; u = inconclusive; x = no result shown; ! = not confirmed by another sample. Unless noted, calls follow the shape of the dose curve; as a rule, active = well fitted curve in the direction sought with a large enough effect; inconclusive = small, poorly fitted or top-dose-only effect, or another doubt; inactive = no such curve, though single readings can be large; an effect the other way counts as inactive or inconclusive.
SMILES,ATXN2 expr inh,uPA surface inh,ATXN viability,TGFb inhibitor,HepG2 viability,Giardia kill
CCOC(=O)c1c(-c2ccc(C)cc2)csc1NC(=O)CCN1CC(C)OC(C)C1 (stereo not given),-23.6%,4.9%,i,u,20µM*,6.1
COC(=O)C1CCN(Cc2ccc3c(c2)CN(C(=O)C(C)N2CCOCC2)CCO3)CC1 (stereo not given),x,x,i,x,x,x
CCCCOC(=O)c1ccc(NC(=O)c2ccc3c(c2)CCCN3S(C)(=O)=O)cc1,7.08µM*,x,u,-9.8%,-31.2%,x
CCOc1cc(C(=O)OC(C)C(=O)Nc2ncc(Cl)cc2Cl)ccc1OCC(=O)N1CCOCC1 (stereo not given),x,8.91µM*,i,u,4.7%,10.7
CCCCN1/C(=C/c2ccc3ccccc3[n+]2CC)Sc2ccccc21,u,-16.1%,15.8µM*,66.8%,-29.8%,8.1
O=C1[C@@H]2Cc3c([nH]c4ccccc34)C(c3cccc(Br)c3)N2C(=O)CN1C1CCN(Cc2ccccc2)CC1 (stereo not given in full),u,-6.4%,u,15.8µM*,-44.4%,9.2
COc1ccc2c(CNCc3ccco3)c(C(=O)O)n(Cc3cccc(F)c3)c2c1,-8.3%,x,u,-19.9%,-28.1%,x
COc1cc(CNCCO)cc(Br)c1OCc1ccccc1Cl,-16.7%,-0.3%,i,u,-126.8%,16.8
O=C(CCl)NCCCN(C(=O)C(Cl)Cl)c1ccc([N+](=O)[O-])cc1,x,u,31.6µM*,u,12.6µM*,-5.7
Fc1ccccc1C1c2cccn2CCN1C(=S)Nc1ccc(Br)cc1 (stereo not given),u,0.0%,i,22.4µM*,-5.4%,6.2
CCCCN(CCCC)Cc1ccc(C(=O)NNC(=O)Nc2ccccc2)o1,x,10.2%,i,-26.1%,-10.3%,33.2
CNC(=O)c1ccc(N2C(=S)N(c3cnc(C#N)c(C(F)(F)F)c3)C(=O)C23CCC3)cc1F,13.7µM*,x,x,x,x,x
CN(CCCc1cnc[nH]1)C(=S)NCCCN(Cc1ccc(Cl)cc1)c1ccc(Br)cn1,x,x,x,7.08µM*,-90.7%,-2.9
CN(C)CCNc1cccc2sc3ccc(O)cc3c(=O)c12,17.8µM*,x,i,4.47µM*,-58.1%,x
C=CCNC1=C2C[C@@H](C)C[C@H](OC)[C@@H](O)[C@@H](C)C=C(C)[C@H](OC(N)=O)[C@@H](OC)C=CC=C(C)C(=O)NC(=CC1=O)C2=O,1.09µM*,x,x,x,x,x
CN(C)c1ccc(CNC(=O)CN2C(=O)CCn3nc(-c4cn(C)c5ccccc45)cc32)cc1,-8.5%,x,i,-15.3%,-15.6%,x
COc1ccc(-c2csc(NC(=O)COc3ccc(N(C)S(=O)(=O)c4ccc(C)cc4)cc3)n2)cc1,-3.4%,-0.3%,i,0.0%,0.0%,1.1
COc1ccc2c(-c3ccc(OCCN4CCCCC4)cc3)c(-c3ccccc3OC)sc2c1,u,u,x,u,12.6µM*,-18.7
Cc1ccccc1NC(=O)c1nc(S(=O)(=O)Cc2ccccc2F)ncc1Cl,x,x,x,4.47µM*,5.62µM*,x
CCOc1ccc(Nc2c(S(=O)(=O)c3ccccc3)cnc3ccc(CC)cc23)cc1,u,x,u,11.2µM*,-27.3%,x
COC(=O)C1=C[C@@H](C(=O)OC)[C@@H]2C3=C(C(=O)[C@]2(C)NC(=O)c2ccccc2)[C@H](C)[C@@H]2C(=O)NC(=O)[C@@H]2[C@@H]3C1,x,x,x,-19.8%,7.4%,23.4
CN(C)c1ccc(C=Nc2ccc(/C=C3\C=Cc4ccccc43)cc2)cc1,x,x,x,1.2%,-25.4%,x
COc1cccc(CN2Cc3cccc4c3[C@H](C=CC4)CC2=O)c1,x,x,x,-24.3%,-1.3%,x
c1cc2cc(-c3c(-c4ccc5c(c4)OCO5)noc3-c3ccsc3)ccc2[nH]1,14.4%,-21.5%,i,u,-84.9%,4.0
COc1cc(CNCCN2CCOCC2)ccc1OCc1cccc(Cl)c1,-0.2%,-9.1%,i,67.1%,-22.6%,-3.4
COc1cc2c3c(cccc3c1)C(=O)N(CCN1CCCC1)C2=O,x,x,i,14.1µM*,19.2%,x
CN(C)c1ccc(/C=C/c2ccnc3ccccc23)cc1Br,x,x,x,u,-39.3%,x
COc1cccc(/C=c2/[nH]c(=O)/c(=C\c3cccc(OC)c3OC)[nH]c2=O)c1OC,x,x,x,6.8%,-3.3%,x
O=C(COC(=O)/C=C/C(=O)N1CCN(c2ccccc2)CC1)NC(c1ccccc1)c1ccccc1,-28.7%,6.31µM*,u,u,-23.3%,-18.0
